The target in assay [1] is T1, Inhibitor of nuclear factor kappa-B kinase subunit epsilon (Homo sapiens) (UniProt Q14164).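 Further: reported values are averaged percent inhibition figures against human IKKε.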
T1 sequence (whole entry): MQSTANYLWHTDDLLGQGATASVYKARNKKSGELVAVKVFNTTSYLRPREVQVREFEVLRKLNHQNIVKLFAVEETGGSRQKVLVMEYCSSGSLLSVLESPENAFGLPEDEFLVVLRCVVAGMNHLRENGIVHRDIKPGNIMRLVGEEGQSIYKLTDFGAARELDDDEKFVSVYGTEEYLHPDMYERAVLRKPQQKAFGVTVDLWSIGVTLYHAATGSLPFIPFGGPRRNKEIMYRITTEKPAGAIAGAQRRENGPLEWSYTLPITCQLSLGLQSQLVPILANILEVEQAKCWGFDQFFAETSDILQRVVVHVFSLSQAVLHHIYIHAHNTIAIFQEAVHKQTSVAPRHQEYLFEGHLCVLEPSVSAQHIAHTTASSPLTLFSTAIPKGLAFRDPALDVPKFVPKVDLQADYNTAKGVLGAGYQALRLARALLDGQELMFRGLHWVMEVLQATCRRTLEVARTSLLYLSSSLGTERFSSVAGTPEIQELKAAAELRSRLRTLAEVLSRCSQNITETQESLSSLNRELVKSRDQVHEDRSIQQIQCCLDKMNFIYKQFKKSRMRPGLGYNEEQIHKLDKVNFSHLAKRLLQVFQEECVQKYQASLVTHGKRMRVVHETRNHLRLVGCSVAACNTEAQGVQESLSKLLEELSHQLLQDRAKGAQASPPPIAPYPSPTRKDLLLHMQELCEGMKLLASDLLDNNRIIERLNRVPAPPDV
The conditions noted are these: at 1 µM.

For assay [2], the target named is T2, Serine/threonine-protein kinase Nek1 (Homo sapiens) (UniProt Q96PY6).
T2 sequence (whole entry): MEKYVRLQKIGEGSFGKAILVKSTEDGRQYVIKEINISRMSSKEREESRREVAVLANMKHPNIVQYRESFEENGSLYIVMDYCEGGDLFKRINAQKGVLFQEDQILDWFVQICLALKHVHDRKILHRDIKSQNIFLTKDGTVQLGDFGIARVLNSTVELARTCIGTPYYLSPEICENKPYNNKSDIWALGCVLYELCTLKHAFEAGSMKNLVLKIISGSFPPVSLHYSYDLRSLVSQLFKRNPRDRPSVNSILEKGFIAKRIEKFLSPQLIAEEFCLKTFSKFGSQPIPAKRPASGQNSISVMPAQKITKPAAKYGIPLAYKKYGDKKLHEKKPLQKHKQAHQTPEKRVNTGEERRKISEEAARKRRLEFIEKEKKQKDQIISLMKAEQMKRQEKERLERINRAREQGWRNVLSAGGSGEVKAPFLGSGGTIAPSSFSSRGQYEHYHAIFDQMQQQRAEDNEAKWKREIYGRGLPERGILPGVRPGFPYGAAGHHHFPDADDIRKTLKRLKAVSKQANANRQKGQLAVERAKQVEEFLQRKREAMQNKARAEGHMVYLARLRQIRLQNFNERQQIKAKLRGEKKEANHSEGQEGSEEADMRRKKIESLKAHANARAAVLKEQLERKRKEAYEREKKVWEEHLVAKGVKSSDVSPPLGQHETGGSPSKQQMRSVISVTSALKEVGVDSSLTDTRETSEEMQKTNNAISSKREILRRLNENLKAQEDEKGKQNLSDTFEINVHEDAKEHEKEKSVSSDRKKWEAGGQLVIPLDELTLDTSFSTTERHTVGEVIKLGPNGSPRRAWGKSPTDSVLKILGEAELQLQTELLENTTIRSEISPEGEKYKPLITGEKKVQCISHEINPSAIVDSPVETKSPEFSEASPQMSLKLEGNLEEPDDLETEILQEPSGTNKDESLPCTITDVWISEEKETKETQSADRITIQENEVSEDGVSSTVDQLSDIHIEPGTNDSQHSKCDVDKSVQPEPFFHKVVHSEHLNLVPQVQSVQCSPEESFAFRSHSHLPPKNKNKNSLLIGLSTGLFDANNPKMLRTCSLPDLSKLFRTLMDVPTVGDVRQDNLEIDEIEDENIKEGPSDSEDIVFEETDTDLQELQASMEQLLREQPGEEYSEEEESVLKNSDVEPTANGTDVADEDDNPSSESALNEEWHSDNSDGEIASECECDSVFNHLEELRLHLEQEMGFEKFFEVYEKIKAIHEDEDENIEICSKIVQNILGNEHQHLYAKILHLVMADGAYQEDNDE
The conditions noted are these: at 0.1 µM.

Assay [3] has as its target T2, Serine/threonine-protein kinase Nek1 (Homo sapiens). The settings on record: at 1 µM.
Assay [4] has as its target T3, Serine/threonine-protein kinase Nek2 (Homo sapiens) (UniProt P51955).
T3 sequence (whole entry): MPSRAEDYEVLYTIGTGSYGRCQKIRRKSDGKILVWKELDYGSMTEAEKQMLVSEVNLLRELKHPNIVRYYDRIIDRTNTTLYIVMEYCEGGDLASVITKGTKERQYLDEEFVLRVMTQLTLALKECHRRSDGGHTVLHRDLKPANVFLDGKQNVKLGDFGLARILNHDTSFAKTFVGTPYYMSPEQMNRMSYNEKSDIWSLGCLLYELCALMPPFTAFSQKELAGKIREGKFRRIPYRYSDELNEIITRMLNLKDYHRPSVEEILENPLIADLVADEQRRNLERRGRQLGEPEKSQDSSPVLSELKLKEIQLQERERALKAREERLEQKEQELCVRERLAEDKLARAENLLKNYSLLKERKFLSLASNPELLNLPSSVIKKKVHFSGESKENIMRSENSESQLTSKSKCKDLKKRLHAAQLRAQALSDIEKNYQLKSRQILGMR
The conditions noted are these: at 0.1 µM.

The target in assay [5] is T3, Serine/threonine-protein kinase Nek2 (Homo sapiens). The settings on record: at 1 µM.
The target in assay [6] is Serine/threonine-protein kinase Nek6 (Homo sapiens) (UniProt Q9HC98). The conditions noted are these: at 0.1 µM.
Assay [7] shares this target. The conditions noted are these: at 1 µM.
The target of assay [8] is Serine/threonine-protein kinase Nek7 (Homo sapiens) (UniProt Q8TDX7). The conditions noted are these: at 0.1 µM.
Assay [9] has the same target. The settings on record: at 1 µM.
Assay [10] concerns the target T4, Serine/threonine-protein kinase Nek9 (Homo sapiens) (UniProt Q8TD19).
T4 sequence (whole entry): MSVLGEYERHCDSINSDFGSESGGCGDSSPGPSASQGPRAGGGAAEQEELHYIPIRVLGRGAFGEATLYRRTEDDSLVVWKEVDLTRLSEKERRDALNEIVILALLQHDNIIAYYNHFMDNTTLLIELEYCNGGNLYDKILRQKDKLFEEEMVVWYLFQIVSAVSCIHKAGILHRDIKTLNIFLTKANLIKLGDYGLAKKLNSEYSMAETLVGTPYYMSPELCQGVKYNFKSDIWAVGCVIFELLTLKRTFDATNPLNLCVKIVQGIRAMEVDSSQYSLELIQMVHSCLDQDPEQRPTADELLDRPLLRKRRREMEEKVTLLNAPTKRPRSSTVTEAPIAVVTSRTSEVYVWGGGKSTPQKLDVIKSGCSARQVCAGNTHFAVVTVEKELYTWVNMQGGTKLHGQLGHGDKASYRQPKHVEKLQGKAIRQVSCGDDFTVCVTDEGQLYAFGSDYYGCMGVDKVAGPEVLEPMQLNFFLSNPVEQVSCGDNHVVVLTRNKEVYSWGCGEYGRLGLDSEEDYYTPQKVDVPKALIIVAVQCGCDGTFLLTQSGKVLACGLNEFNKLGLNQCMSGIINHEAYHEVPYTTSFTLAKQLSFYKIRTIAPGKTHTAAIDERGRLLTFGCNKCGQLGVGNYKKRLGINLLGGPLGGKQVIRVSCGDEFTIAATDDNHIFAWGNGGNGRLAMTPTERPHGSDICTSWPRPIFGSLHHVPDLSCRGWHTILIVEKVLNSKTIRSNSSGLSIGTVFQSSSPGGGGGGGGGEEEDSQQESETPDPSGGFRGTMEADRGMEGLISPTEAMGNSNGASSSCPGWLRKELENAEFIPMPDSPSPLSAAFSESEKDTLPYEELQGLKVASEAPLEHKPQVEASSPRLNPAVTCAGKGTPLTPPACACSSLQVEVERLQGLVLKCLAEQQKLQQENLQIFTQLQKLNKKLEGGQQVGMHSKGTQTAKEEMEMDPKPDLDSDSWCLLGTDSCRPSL
The conditions noted are these: at 0.1 µM.

Assay [11] deals with T4, Serine/threonine-protein kinase Nek9 (Homo sapiens). The conditions noted are these: at 1 µM.
Assay [12] addresses Serine/threonine-protein kinase PLK1 (Homo sapiens) (UniProt P53350). The settings on record: at 0.1 µM.
Assay [13] has the same target. The conditions noted are these: at 1 µM.
Assay [14] concerns the target T5, Dual specificity protein kinase TTK (Homo sapiens) (UniProt P33981).
T5 sequence (whole entry): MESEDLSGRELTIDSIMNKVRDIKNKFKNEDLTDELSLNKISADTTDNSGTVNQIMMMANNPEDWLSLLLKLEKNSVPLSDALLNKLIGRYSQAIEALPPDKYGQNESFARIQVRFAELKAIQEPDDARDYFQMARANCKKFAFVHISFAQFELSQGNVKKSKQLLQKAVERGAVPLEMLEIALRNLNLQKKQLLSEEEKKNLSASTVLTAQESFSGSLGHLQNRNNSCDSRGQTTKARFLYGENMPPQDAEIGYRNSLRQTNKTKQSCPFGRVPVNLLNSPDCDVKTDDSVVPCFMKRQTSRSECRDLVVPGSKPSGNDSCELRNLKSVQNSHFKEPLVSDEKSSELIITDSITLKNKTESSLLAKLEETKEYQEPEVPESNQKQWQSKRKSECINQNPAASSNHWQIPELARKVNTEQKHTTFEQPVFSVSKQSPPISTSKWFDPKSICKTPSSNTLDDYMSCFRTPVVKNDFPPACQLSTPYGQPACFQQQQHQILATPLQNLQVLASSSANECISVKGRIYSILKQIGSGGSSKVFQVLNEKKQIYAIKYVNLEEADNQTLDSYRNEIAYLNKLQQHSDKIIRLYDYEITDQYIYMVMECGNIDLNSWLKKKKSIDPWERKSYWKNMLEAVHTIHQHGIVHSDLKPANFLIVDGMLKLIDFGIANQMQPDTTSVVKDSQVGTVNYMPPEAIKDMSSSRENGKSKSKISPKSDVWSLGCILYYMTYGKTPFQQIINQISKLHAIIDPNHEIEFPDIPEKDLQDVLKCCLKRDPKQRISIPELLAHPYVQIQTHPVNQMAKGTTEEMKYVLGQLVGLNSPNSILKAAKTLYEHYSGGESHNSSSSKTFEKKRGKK
The settings on record: at 0.1 µM.

The test system of assay [15] is T6, Receptor-type tyrosine-protein kinase FLT3 (Homo sapiens), P36888 [D835Y].
T6 sequence (whole entry): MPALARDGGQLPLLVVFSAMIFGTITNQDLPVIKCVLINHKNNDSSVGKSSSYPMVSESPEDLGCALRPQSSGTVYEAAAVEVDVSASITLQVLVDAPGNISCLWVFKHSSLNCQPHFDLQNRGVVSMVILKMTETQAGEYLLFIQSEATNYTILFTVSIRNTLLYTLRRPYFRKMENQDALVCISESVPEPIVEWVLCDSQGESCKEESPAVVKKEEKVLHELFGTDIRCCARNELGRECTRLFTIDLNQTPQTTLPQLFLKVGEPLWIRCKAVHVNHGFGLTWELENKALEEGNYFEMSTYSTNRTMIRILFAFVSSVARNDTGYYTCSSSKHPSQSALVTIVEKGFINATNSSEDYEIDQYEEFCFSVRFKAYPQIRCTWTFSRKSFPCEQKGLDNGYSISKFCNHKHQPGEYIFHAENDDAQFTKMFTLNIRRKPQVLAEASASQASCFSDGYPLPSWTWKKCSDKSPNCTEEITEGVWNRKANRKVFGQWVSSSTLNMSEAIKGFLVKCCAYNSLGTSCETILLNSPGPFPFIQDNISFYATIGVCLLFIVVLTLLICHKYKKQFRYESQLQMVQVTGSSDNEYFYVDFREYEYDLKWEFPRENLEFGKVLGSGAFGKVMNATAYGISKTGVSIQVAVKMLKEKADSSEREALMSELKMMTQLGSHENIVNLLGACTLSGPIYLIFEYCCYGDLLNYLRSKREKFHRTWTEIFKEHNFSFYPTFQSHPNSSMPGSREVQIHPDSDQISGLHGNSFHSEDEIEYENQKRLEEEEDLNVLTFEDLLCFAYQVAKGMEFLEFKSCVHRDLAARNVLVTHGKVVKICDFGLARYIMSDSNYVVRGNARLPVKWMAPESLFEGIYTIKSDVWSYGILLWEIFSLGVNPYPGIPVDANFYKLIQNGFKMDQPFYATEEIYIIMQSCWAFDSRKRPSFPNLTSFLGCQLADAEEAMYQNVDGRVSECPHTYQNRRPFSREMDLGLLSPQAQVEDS
The conditions noted are these: at 1 µM.

Assay [16] has as its target Vascular endothelial growth factor receptor 3 (Homo sapiens) (UniProt P35916). The conditions noted are these: at 0.1 µM.
For assay [17] the target is unchanged. The settings on record: at 1 µM.
Assay [18] addresses Macrophage colony-stimulating factor 1 receptor (Homo sapiens) (UniProt P07333). The settings on record: at 0.1 µM.
Assay [19] shares this target. The conditions noted are these: at 1 µM.
The target in assay [20] is Tyrosine-protein kinase Fyn (Homo sapiens) (UniProt P06241). The settings on record: at 0.1 µM.

Consider one compound from ChEMBL document CHEMBL1961873, “Compounds: GSK PKIS; Assays: Nanosyn kinase panel” (2012).

Each structure is given as a SMILES string.

Chain of Serine/threonine-protein kinase Nek6 (Homo sapiens) (Q9HC98 whole entry): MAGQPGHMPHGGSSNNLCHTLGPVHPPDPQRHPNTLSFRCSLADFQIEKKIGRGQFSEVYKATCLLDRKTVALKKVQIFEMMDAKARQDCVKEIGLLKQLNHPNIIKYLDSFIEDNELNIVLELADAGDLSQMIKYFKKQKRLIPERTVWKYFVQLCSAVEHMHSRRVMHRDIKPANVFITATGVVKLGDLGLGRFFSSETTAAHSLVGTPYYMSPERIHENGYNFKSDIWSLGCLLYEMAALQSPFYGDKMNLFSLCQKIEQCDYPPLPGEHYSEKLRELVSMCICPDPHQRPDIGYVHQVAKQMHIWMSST
Chain of Macrophage colony-stimulating factor 1 receptor (Homo sapiens) (P07333 whole entry): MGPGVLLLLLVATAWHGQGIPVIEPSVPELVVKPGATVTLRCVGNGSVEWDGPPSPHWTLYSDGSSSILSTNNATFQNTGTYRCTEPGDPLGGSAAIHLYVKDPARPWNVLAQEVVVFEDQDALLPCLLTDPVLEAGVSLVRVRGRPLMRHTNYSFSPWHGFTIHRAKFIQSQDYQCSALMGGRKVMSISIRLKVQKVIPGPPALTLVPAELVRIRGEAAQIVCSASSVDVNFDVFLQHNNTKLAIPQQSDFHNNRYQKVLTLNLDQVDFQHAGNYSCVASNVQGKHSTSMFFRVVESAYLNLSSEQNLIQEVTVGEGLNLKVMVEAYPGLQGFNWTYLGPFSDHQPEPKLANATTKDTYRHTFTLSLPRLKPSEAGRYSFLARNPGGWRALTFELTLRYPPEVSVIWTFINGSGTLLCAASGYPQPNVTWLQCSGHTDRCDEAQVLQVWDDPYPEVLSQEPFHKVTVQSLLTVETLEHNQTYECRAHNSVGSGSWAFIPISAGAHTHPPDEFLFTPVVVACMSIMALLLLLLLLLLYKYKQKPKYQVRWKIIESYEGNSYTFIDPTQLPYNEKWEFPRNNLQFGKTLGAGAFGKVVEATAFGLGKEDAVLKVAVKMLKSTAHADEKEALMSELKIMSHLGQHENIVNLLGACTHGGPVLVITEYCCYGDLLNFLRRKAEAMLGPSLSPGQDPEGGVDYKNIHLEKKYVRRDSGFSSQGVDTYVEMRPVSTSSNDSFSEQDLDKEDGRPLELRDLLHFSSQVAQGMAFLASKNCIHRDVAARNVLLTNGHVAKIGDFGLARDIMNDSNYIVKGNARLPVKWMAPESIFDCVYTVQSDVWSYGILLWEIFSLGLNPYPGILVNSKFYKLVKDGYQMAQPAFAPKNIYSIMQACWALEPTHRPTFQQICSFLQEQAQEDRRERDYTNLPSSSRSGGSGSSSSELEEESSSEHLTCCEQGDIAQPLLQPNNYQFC
Chain of Serine/threonine-protein kinase Nek7 (Homo sapiens) (Q8TDX7 whole entry, looked up): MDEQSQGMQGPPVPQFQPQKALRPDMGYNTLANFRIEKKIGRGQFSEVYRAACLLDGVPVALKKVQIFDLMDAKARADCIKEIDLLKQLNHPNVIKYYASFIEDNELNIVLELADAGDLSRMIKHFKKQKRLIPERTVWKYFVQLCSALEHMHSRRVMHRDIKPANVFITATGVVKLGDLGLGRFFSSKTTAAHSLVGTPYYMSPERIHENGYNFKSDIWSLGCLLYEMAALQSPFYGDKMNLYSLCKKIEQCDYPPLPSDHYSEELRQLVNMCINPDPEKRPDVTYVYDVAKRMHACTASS
Chain of Serine/threonine-protein kinase PLK1 (Homo sapiens) (P53350 whole entry): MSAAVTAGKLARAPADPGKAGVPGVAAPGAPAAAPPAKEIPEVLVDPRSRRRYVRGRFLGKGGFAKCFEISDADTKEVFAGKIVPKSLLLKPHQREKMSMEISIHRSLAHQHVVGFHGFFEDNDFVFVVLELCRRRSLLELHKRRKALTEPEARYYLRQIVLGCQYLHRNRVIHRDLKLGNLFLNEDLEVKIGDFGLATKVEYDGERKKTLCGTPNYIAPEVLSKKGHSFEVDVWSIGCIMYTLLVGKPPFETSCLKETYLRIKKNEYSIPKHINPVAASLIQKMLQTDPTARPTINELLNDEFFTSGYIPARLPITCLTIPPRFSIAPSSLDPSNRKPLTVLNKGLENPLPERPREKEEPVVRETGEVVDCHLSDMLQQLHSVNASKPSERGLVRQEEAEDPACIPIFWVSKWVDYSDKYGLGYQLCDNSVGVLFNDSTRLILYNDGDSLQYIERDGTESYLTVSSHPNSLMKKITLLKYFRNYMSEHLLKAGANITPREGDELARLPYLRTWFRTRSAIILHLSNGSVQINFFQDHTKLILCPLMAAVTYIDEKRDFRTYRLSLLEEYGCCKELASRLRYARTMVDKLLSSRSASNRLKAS
Chain of Vascular endothelial growth factor receptor 3 (Homo sapiens) (P35916 whole entry): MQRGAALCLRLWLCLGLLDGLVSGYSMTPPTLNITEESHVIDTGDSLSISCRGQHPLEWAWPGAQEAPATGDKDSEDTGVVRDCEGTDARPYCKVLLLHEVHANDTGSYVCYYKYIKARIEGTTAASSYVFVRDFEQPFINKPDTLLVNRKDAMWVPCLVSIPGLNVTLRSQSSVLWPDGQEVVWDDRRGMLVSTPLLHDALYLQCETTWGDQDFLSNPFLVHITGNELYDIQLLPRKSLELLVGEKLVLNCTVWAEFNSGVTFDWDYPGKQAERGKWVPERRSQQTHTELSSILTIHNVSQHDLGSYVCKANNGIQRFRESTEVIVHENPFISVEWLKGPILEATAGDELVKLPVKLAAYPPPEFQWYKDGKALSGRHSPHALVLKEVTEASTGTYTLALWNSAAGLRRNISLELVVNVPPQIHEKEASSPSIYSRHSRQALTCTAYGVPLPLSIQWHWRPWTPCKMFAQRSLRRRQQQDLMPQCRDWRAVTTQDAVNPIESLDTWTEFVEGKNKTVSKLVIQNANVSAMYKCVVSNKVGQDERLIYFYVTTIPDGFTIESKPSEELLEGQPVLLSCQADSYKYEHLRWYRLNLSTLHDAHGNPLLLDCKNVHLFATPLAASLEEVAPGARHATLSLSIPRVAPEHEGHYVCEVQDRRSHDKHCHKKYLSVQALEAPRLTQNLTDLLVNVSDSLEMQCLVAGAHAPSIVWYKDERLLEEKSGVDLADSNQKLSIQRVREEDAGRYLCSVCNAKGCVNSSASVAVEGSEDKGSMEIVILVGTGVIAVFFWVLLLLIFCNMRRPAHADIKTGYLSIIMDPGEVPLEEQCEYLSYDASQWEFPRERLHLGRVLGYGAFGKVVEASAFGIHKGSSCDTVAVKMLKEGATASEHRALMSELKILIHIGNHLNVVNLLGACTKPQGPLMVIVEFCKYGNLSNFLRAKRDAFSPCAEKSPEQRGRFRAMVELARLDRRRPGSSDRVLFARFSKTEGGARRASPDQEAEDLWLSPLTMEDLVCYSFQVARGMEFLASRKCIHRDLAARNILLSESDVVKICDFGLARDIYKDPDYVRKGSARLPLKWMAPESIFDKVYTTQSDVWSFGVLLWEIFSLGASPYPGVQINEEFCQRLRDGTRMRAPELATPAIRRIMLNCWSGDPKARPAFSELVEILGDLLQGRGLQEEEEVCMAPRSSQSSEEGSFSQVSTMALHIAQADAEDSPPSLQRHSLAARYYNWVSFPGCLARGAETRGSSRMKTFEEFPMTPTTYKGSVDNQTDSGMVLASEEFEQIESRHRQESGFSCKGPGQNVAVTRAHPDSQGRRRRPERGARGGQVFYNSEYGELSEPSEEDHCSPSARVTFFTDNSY
Chain of Tyrosine-protein kinase Fyn (Homo sapiens) (P06241 2-537 limits assumed): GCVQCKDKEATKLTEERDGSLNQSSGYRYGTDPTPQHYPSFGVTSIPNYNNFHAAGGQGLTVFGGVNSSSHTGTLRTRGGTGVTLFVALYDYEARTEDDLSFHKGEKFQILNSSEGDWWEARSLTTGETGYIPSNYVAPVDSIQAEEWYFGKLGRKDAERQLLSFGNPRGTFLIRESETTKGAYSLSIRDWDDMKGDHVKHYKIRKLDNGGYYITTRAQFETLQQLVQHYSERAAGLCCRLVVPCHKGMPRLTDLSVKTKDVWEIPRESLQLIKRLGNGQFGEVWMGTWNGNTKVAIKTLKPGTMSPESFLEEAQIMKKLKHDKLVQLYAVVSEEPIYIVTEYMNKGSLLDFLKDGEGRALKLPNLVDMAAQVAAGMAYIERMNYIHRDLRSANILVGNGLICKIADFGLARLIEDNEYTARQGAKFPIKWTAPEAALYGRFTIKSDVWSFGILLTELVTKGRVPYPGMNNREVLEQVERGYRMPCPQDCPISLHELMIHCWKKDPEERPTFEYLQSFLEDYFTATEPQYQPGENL

By inhibition is commonly meant the change of the read-out against control, counted positive when it falls. Take `COc1ccc(-c2ccc3c(NC(=O)C4CC4)n[nH]c3n2)cc1`: the inhibition in assay [1] was -8.46%; in [2], 0.44%; in [3], 2.1%; in assay [4], 1.84%; in assay [5], 1.4%; in assay [6], 2.4%. Moreover, the inhibition in assay [7] worked out at 3.26%; in assay [8] it was 2.52%; in [9], 1.09%; in [10], 4%; in assay [11] it was 3.42%; in assay [12] it was 3.2%. Moreover, the inhibition in [13] was found to be 0.74%; in assay [14], 5.12%; in [15], 5.49%; in assay [16], 1.77%; in assay [17], 1.31%; in [18], 1.02%. The inhibition in assay [19] was found to be 1.62%; in assay [20], 1.9%.
